Assay results reported in PubChem BioAssay AID1211 (NMMLSC, 2008).
The source made the active and inactive calls. How the calls were made is not given here.

molecular target: Estrogen receptor (Homo sapiens) (UniProt P03372); experiment: ERalpha ligand binders by competition, primary screen, cell-based, Cos7 ERalpha-GFP, flow cytometry (AID 1211); details: fluorescent ligand competition, at 10 µM, hits give high values;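 further: 0% = DMSO vehicle wells and 100% = no E2-Alexa633 signal left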
Sequence (P03372 whole entry, looked up): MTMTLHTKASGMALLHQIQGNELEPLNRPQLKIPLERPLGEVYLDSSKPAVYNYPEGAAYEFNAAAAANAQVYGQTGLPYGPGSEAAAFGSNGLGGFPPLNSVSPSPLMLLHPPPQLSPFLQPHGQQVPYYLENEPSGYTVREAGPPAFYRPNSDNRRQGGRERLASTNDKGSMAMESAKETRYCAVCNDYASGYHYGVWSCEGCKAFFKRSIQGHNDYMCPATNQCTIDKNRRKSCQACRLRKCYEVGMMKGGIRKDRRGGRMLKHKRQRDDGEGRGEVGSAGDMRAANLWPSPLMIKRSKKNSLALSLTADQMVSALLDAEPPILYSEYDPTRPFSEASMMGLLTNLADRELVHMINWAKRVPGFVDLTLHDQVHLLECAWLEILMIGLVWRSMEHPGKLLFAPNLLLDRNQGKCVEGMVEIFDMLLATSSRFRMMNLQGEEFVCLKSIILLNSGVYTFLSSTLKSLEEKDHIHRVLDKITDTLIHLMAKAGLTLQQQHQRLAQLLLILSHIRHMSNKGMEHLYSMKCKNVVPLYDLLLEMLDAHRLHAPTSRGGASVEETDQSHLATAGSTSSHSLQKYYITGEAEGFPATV

Inhibition of ligand binding, inactive:
COc1cc2c3c(c1)/C(=C1/SC(NC(C)=O)=NC1=O)C(=O)N3C(C)(C)C=C2C 29%
Cc1ccc2c(c1C)NC(C(=O)O)C1CC=CC21 (centres undefined) 0%
COc1cccc2sc(Nc3nnc(-c4ccc(F)cc4)o3)nc12 17%
CCN(c1ccccc1)S(=O)(=O)c1ccc2[nH]cc(C(=O)NCCOC)c(=O)c2c1 22%
COc1cc2c(c([N+](=O)[O-])c1)NC(c1ccc(Br)cc1)C1CC=CC21 (centres undefined) 0%
Cc1nn(-c2ccccc2)c2sc(C#N)c(N)c12 17%
Cc1ccccc1-n1nc(-c2ccc(N)cc2)cc1N 7%
O=C(O)COc1cc2oc(=O)c3c(c2cc1Cl)CCCC3 0%
O=[N+]([O-])c1cc(/C=N/N2CCN(C3c4ccccc4-c4ccccc43)CC2)ccc1Cl 21%
CCOc1cc2c(c([N+](=O)[O-])c1)NC(c1ccc(Br)cc1)C1CC=CC21 (centres undefined) 0%
Cc1c(O)ccc2c3c(c(=O)oc12)CCCC3 0%
COc1ccc(C2CC(=O)Nc3ccccc3S2(=O)=O)cc1OC (centres undefined) 0%
Cc1ccc(-n2cc3c(c(C#N)c2=N)CC(C)(C)CC3=O)cc1 35%
CCOC(=O)c1ccc2c(c1)C1C=CCC1C(c1cccc([N+](=O)[O-])c1)N2 (centres undefined) 21%
CC12CCCCC1(O)[N+](=O)C1=C(CCCC1)N2[O-] (centres undefined) 3%
C=C1c2ccc(OC)cc2NC(=O)N1c1ccccc1 4%
CC(=O)c1ccc(N2Cc3ccccc3C2)cc1 8%
CCNC(=O)N1c2ccc(OCC)cc2C(C)=CC1(C)C 10%
O=C1CC(c2ccncc2)c2cc3c(cc2N1)OCCO3 (centres undefined) 0%
O=[N+]([O-])c1ccc(Cl)c2c1C1C=CCC1C(c1ccccn1)N2 (centres undefined) 53%
CCCCCCc1cc2c3c(c(=O)oc2cc1OCC(=O)O)CCCC3 1%
CC1=CC(C)C2(CO)COC(c3ccccc3O)C1C2C (centres undefined) 0%
CCOc1ccccc1-c1nc(-c2ccc(NC(=O)c3ccc(Br)o3)cc2)no1 52%
COc1ccc(C2(CNCC(N)=O)CCCC2)cc1OC 10%
O=C(O)c1cc(Cl)c2c(c1)[C@@H]1C=CC[C@@H]1[C@H](c1ccc(S(=O)(=O)N3CCOCC3)cc1)N2 42%
CC1(C)Cc2[nH]c3ccccc3c2C(C)(C)N1 6%
Cc1nc(-c2ccc(O)c(O)c2)cs1 17%
O=c1oc2c(CN3CCCC3)c(O)ccc2c2c1CCC2 0%
Cc1ccc2c(c1)C1C=CCC1C(C(=O)O)N2 (centres undefined) 0%
Cc1ccn2c(NCc3ccc4c(c3)OCO4)c(-c3ccc(O)cc3)nc2c1 32%
O=C1CC(c2ccc3c(c2)OCO3)c2ccc3ccccc3c2N1 (centres undefined) 0%
CC1(C)CC(=O)c2cn(-c3ccc(Cl)cc3)c(=N)c(C#N)c2C1 35%

Inhibition of ligand binding, active:
COc1cc([N+](=O)[O-])cc2c1N[C@@H](c1ccc(C(=O)O)cc1)[C@H]1CC=C[C@@H]21 71%
O=C(O)c1ccc([N+](=O)[O-])c2c1NC(c1ccccc1)C1CC=CC21 (centres undefined) 100%
O=C(O)c1ccc2c(c1)C1C=CCC1C(c1cc3c(cc1Br)OCO3)N2 (centres undefined) 79%
O=C(NC1CC1)c1ccc2c(c1)C1C3CCC(C3)C1C(c1ccccc1)N2 (centres undefined) 86%
Cc1cc(C)c2c(c1)NC(c1cc3c(cc1Br)OCO3)C1CC=CC21 (centres undefined) 79%
CC(=O)Oc1ccc(C2Nc3c(C(=O)O)ccc([N+](=O)[O-])c3C3C=CCC32)cc1 (centres undefined) 85%
Fc1ccc2c(c1)C1C=CCC1C(c1cc3c(cc1Br)OCO3)N2 (centres undefined) 84%
